For some assays here: Entries with a potency or affinity are not part of this list.
Assays:
Design in all cases: scale not given: direction of the effect not stated beside the values
[1] = target: Protein translocase subunit SecA (Escherichia coli (strain K12)) (UniProt P10408); assay: Assay to Identify E. coli SecA ATPase Inhibitors; assay type: functional; conditions: 30 µM
[2] = target: T1, Ubiquitin-activating enzyme e1, putative (Leishmania donovani (strain BPK282A1)) (UniProt E9BSI1); assay: Leishmania donovani Ubiquitin Activating Enzyme (LdE1); assay type: functional; conditions: 30 µM
T1 sequence (whole entry): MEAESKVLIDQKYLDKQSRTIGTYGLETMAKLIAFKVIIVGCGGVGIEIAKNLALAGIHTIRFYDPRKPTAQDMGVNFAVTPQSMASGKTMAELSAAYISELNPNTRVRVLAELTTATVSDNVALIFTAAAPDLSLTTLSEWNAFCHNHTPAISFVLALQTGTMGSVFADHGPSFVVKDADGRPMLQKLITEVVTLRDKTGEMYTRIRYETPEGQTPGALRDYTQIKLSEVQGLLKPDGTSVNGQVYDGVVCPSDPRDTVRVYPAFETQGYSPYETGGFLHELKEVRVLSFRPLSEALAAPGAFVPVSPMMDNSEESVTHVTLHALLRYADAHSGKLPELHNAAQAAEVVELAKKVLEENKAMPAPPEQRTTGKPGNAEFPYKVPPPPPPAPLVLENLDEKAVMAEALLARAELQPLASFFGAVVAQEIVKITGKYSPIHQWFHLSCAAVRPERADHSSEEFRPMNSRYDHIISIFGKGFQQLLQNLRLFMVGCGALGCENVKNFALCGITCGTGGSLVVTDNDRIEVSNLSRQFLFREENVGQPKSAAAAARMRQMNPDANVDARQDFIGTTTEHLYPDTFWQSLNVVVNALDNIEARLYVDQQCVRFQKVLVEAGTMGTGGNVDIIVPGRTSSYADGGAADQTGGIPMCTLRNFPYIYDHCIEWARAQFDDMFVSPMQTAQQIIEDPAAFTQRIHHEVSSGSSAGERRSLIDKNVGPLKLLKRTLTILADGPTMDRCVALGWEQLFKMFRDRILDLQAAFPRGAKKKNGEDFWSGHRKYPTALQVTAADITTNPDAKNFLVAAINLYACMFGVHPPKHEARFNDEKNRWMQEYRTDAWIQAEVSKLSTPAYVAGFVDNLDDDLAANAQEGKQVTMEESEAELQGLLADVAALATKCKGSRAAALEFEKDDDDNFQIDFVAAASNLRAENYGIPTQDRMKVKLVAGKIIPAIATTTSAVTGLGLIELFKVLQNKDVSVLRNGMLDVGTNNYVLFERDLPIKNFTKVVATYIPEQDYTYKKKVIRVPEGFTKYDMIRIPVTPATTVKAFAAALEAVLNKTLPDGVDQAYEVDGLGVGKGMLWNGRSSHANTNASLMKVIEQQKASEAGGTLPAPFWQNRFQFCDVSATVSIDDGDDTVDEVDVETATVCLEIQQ

[3] = target: Sialic acid-binding Ig-like lectin 9 (Homo sapiens) (UniProt Q9Y336); assay: Hs-Siglec9 ALPHAscreen SOP 20170721; conditions: 10 µM
Trypanosoma cruzi = assay: Trypanosoma cruzi phosphomannomutase and mannose-1-phosphate guanylyltransferase assay; assay type: functional; conditions: 10 µM
[4] = target: T2, Arginase-2, mitochondrial (Homo sapiens) (UniProt P78540); assay: in vitro enzyme assay to detect the production of urea directly proportional to the activity of Arginase II; assay type: functional; conditions: 33.3 µM; also: in the data most compounds retested in dose-response had high values
T2 sequence (whole entry): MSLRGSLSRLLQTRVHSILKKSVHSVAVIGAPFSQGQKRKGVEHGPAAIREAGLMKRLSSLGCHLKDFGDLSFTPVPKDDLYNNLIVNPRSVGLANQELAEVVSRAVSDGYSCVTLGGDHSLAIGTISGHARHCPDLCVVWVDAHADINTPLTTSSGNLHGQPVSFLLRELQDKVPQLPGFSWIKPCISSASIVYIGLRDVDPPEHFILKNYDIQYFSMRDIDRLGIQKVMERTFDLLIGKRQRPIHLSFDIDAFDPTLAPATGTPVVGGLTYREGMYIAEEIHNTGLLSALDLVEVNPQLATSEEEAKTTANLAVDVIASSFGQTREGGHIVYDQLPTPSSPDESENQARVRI

[5] = target: T3, Proteasome subunit beta (Trypanosoma cruzi) (UniProt O96673); assay: Trypanosoma cruzi proteasome chymotrypsin-like activity (TcProtChymo) assay.; also: in the data most compounds retested in dose-response had high values; assay type: functional; conditions: 9.37 µM
T3 sequence (whole entry): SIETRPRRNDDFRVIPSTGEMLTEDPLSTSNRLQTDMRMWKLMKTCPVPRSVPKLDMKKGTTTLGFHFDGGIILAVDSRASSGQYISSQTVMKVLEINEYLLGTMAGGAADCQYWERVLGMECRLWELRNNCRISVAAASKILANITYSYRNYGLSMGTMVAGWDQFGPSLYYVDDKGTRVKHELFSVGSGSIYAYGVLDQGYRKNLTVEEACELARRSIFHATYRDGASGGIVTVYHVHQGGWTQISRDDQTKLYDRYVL

Homo sapiens = organism: Homo sapiens; assay: To identify inhibition of the IFN signalling (Jak-Stat) pathway via expression of an eGFP reporter gene under the control of an IFN-stimulated response element (ISRE) containing MxA promoter.; assay type: functional; conditions: 30 µM
[6] = target: T4, Tyrosyl-tRNA synthetase, putative (Trypanosoma cruzi (strain CL Brener)) (UniProt Q4DSP6); assay: Trypanosoma cruzi tyrosyl tRNA synthetase (TcYRS) _High Tyrosine SOP; assay type: functional; conditions: 30 µM; also: in the data most compounds retested in dose-response had high values
T4 sequence (whole entry): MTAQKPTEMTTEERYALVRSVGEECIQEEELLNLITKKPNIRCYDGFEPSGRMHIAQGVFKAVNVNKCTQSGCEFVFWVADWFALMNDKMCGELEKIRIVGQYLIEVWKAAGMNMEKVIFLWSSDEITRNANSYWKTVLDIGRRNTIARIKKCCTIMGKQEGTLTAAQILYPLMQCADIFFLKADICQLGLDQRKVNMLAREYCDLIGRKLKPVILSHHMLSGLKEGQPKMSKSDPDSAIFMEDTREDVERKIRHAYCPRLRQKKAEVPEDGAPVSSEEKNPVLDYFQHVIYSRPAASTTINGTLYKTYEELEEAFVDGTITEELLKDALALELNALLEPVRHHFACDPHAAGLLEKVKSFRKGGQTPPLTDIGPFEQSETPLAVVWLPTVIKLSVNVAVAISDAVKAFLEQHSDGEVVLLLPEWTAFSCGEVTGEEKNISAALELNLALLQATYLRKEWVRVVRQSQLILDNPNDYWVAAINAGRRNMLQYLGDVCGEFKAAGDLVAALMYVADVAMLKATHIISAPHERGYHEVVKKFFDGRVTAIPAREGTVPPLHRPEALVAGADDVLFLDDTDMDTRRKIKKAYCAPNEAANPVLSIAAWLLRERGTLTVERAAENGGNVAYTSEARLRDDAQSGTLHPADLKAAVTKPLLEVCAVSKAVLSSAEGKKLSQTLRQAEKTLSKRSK

[7] = target: T4, Tyrosyl-tRNA synthetase, putative (Trypanosoma cruzi (strain CL Brener)); assay: Trypanosoma cruzi tyrosyl tRNA synthetase (TcYRS) SOP; assay type: functional; conditions: 30 µM
[8] = target: Chromo domain-containing protein 1 (Saccharomyces cerevisiae (strain ATCC 204508 / S288c) (Baker's yeast)) (UniProt P32657); assay: ScCHD-1 Enzyme Inhibition Assay; assay type: functional; conditions: 30 µM; also: in the data most compounds retested in dose-response had high values
Chromo domain-containing protein 1 (Saccharomyces cerevisiae (strain ATCC 204508 / S288c) (Baker's yeast)), sequence (P32657 whole entry, the tested form may be a part): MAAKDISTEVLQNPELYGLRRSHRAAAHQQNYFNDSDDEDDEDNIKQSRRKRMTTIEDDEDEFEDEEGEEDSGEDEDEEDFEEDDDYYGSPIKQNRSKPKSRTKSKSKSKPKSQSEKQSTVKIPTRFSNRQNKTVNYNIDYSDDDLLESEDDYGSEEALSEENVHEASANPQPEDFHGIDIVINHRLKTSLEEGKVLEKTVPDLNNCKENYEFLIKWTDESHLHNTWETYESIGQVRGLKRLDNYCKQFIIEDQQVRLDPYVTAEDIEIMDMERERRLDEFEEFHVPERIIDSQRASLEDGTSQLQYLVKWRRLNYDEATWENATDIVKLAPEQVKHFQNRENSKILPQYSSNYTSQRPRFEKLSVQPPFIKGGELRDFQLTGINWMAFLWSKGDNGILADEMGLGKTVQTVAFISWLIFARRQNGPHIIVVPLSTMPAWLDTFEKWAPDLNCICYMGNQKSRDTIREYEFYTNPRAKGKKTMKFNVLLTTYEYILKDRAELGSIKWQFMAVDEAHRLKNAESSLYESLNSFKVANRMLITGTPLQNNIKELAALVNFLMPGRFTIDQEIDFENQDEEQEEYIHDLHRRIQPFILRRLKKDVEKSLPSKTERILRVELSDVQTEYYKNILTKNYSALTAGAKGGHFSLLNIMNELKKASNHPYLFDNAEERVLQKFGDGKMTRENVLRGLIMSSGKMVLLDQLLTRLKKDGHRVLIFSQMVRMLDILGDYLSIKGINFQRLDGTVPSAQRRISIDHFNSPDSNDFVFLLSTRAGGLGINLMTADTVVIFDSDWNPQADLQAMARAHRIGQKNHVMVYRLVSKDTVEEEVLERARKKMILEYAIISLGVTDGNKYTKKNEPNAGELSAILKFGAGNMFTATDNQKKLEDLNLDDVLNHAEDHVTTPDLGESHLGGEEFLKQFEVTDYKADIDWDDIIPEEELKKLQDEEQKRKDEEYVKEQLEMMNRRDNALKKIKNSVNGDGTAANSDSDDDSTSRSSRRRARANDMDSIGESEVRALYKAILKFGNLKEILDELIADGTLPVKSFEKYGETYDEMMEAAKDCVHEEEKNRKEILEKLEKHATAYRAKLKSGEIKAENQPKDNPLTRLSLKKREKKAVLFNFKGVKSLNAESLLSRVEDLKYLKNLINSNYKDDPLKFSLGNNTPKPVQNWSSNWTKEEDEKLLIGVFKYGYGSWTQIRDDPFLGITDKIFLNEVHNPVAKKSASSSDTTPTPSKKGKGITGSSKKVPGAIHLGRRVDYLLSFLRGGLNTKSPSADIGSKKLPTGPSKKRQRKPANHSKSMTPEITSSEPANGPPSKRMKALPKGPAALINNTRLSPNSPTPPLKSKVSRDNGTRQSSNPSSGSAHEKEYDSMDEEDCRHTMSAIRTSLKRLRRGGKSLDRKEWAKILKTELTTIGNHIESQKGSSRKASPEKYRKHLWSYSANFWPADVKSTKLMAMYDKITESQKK

Protein translocase subunit SecA (Escherichia coli (strain K12)), sequence (P10408 whole entry): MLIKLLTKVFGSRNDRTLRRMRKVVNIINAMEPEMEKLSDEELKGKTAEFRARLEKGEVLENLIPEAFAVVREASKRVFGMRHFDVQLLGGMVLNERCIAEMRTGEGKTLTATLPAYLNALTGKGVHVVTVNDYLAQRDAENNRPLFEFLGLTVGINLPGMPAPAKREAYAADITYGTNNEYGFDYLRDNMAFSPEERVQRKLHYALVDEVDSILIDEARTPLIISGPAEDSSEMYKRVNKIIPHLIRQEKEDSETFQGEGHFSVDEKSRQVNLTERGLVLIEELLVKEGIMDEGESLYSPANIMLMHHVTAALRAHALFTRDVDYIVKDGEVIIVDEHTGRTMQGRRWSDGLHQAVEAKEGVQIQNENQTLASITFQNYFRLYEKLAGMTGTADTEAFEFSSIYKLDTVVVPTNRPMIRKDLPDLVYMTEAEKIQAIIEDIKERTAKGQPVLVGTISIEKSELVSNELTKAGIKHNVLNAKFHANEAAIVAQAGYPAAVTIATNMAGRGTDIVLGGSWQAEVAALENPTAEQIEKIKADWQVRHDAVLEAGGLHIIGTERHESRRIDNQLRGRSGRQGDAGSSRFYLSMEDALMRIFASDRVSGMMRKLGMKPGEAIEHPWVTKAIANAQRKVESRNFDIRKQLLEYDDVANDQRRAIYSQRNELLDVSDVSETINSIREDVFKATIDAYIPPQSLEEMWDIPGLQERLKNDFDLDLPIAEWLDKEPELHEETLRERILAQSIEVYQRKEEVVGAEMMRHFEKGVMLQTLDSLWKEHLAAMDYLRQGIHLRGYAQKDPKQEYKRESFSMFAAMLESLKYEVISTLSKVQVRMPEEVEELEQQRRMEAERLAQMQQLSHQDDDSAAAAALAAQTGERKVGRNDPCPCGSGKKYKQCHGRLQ
Sialic acid-binding Ig-like lectin 9 (Homo sapiens), sequence (Q9Y336 whole entry): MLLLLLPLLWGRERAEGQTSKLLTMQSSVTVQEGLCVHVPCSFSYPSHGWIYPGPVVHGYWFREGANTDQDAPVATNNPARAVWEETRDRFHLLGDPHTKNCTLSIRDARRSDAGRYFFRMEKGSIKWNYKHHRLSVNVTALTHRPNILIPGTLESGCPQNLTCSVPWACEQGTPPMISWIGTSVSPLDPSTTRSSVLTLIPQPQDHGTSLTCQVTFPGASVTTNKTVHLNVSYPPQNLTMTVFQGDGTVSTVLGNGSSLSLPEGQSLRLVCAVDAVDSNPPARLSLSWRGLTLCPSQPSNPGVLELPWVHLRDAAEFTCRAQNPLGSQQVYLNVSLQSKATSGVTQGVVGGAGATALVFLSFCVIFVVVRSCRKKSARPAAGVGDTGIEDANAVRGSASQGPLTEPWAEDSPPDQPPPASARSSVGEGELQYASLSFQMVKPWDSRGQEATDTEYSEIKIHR

Row | SMILES | Percent Effect [1] [%] | Percent Effect [2] [%] | Percent Effect [3] [%] | Percent Effect (Trypanosoma cruzi) [%] | Percent Effect [4] [%] | Percent Effect [5] [%] | Percent Effect (Homo sapiens) [%] | Percent Effect [6] [%] | Percent Effect [7] [%] | Percent Effect [8] [%]
1 | CCc1nc(C2CCCN2C(=O)c2c[nH]c(C)n2)no1 (stereo not given) | -9.57 | 10.7 | 18.3 | 3.41 | -2.66 | 12.1 | -2.6 | 7.89 | 12.8 | -9.37
2 | COCCN1C[C@H]2[C@@H](C1)N(C(=O)c1cccs1)CC[C@H]2OC | -5.76 | -108 | 1.61 | 7.11 | -6.07 | 4.5 | -13.9 | 1.58 | 7.69 | 1.4
3 | Cc1cc(C)cc(OCC(=O)NC2CCN(S(C)(=O)=O)CC2)c1 | -3.04 | 13 | -6.89 | -8.58 | -1.84 | 8.77 | 14.6 | 3.92 | 16.5 | -7.11
4 | Cc1ccc(CN2CCCn3c(nc(CN4CCCC4)cc3=O)C2)s1 | -4.72 | 3.9 | -1.12 | -2.82 | -2.02 | 2.38 | -18.4 | 0.526 | 7.69 | 3.51
5 | Cc1ccc(NC(=O)C2CSCN2C(=O)c2cnn(C)c2)c(C)c1 (stereo not given) | -6.12 | 5.13 | 11 | 3.29 | -0.41 | -1.28 | 0.716 | 4.31 | 18.1 | -1.32
6 | O=C1C[C@H]2[C@@H](CCN2C(=O)Cc2cccs2)N1Cc1cccnc1 | -6.6 | 9.09 | -0.0705 | -1.31 | -4.11 | 13.7 | 8.33 | 6.76 | 7.5 | -3.4
7 | Cc1cc2c(cc1C(=O)N1CC[C@H](CO)[C@@H](O)C1)OCCO2 | -9.1 | 2.7 | 2.86 | 4.37 | 1.05 | 8.22 | -0.0662 | 4.79 | 12.2 | -4.74
8 | O=C(NCCO)c1ccn(-c2ccc3ccccn23)n1 | -3.79 | -32.5 | -8.91 | 3.99 | -8.5 | 19.1 | 7.26 | 11.1 | -2.56 | -0.759
9 | O=C(NCC1CC1)C1=NOC2(CCN(S(=O)(=O)c3cccs3)C2)C1 (stereo not given) | -2.62 | -3.9 | 6.57 | -1.85 | -3.64 | 3.79 | -1.32 | -0.526 | -2.56 | 0.639
10 | Cc1cncc(C2CCCN(C(=O)c3cccn3C)C2)n1 (stereo not given) | -1.26 | 17.3 | -0.809 | 1.97 | 1.33 | 13.3 | -5.79 | 7.41 | 12.5 | -25
11 | CC(O)(CN1CCC2(CC1)OCCO2)c1cccc(C(F)(F)F)c1 (stereo not given) | 1.91 | 10.4 | 8.88 | -0.187 | -2.25 | 2.98 | 18.4 | 3.92 | 21.2 | -7.48
